We go through 35 molecules from PubChem BioAssay (NCATS).

Several values for one entry are separate records, joined by “and”; a condition that tells them apart may be missing. Identical values can stand only once. A number with no mark means an inactive call. Activity calls are given as the source filed them. Unless noted, the call rests on the fitted dose curve; in most records, active means well fitted inhibition curve with a large enough effect; inconclusive means small, poorly fitted or top-dose-only effect; inactive means flat fitted curve, though single readings scatter.
Potency means the concentration at half of the fitted maximal effect.

Chain of Estrogen receptor (Homo sapiens) (P03372 whole entry, looked up): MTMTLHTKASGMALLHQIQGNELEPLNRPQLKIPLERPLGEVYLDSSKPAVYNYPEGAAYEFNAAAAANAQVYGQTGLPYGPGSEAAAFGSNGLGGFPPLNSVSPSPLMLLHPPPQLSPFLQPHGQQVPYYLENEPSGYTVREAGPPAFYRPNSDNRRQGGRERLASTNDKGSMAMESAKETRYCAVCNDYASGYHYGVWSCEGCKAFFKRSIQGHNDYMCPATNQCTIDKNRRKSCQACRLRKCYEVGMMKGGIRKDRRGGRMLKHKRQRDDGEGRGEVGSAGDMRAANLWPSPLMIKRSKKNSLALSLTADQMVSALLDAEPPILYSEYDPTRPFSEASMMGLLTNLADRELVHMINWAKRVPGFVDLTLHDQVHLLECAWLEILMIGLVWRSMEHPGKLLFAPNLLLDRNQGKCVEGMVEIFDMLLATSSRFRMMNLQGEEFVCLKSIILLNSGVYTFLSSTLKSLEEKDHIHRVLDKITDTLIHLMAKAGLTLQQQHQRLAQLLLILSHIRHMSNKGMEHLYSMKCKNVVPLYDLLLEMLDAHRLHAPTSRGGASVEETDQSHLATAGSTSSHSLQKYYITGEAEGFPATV

The target in the first experiment is Ubiquitin carboxyl-terminal hydrolase 1 (Homo sapiens) (UniProt O94782). The experiment is described as follows: Inhibitors of USP1/UAF1: Pilot qHTS (AID 504865). Further: nearly all actives have a fitted effect of over 35% in size.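 On activity change, negative = inhibition: rhodamine fluorescence freed from ubiquitin-rhodamine substrate followed over time; top concentration of the series differs between compounds; on the % scale 0 is the no-effect control and ±100 the full control effect.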 Particulars: purified USP1/UAF1, Ub-rhodamine cleavage fluorescence; series mostly up to 114 µM; activity change, negative = inhibition: at the top concentration. Put shortly: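 USP1/UAF1 complex (1nM) preincubated with compound 15 min at room temperature, then Ub-Rho substrate (150nM final) added. Fluorescence read kinetically at 480/540 nm, 6 reads every 60 seconds. Buffer: 50mM HEPES pH 7.8, 0.5mM EDTA, 0.1 mg/ml BSA, 1mM TCEP, 0.01% Tween-20.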
Chain of Ubiquitin carboxyl-terminal hydrolase 1 (Homo sapiens) (O94782 whole entry, looked up): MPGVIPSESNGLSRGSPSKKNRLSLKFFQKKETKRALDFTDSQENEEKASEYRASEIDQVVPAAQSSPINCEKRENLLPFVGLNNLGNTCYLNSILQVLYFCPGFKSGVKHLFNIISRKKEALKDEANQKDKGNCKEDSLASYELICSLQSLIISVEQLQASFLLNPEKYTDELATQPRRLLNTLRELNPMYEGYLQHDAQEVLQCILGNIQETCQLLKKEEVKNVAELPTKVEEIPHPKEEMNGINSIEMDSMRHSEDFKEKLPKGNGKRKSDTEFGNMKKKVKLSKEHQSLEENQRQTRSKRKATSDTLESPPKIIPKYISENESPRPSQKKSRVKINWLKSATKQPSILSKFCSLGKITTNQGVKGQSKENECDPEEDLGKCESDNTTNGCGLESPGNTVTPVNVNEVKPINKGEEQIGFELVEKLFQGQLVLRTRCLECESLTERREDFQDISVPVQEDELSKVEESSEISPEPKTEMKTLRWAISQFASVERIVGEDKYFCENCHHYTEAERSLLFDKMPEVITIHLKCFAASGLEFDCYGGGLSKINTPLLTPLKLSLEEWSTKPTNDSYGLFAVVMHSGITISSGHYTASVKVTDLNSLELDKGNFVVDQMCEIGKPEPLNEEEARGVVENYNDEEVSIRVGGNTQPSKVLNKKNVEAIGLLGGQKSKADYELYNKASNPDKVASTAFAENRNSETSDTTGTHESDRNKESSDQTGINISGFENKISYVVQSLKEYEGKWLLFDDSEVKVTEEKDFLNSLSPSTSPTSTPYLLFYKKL
(qHTS replaces the single test concentration by a dilution series.)
Take `CC(C)=CCOc1ccc(/C=C/C(=O)c2ccc(OCC=C(C)C)cc2OCC(=O)O)cc1`: the Potency is 79.4 µM (active).
Regarding `NC(=O)c1ccccc1O`, the “activity change, negative = inhibition” value was -10.3%.
The same measure, in the same setting: the value for `CCCN(CCC)S(=O)(=O)c1ccc(C(=O)O)cc1` was -5.18%.
On the same count and under the same terms, as for `C=C[C@@]1(C)CC(=O)[C@]2(O)[C@@]3(C)[C@@H](O)CCC(C)(C)[C@@H]3[C@H](O)[C@H](OC(C)=O)[C@@]2(C)O1`, the figure is -1.95%.
`COc1ccc(C(Cl)=C(c2ccc(OC)cc2)c2ccc(OC)cc2)cc1`: the “activity change, negative = inhibition” value is -8.04% [at 54.9 µM].
As for `Oc1c(Cl)cc(Cl)c(Cl)c1Cc1c(O)c(Cl)cc(Cl)c1Cl`, the Potency is 79.4 µM (active) and 31.6 µM (active).
The same measure, in the same setting: the value for `CC1(COc2ccc(CC3SC(=O)NC3=O)cc2)CCCCC1` (centres undefined) was 20 µM (active).
For `NCCNc1cccc2ccccc12`, the “activity change, negative = inhibition” value is -0.0641%.
Still for that read-out and setting: the value for `OC[C@H]1O[C@@H]2O[C@H]3[C@H](O)[C@@H](O)[C@@H](O[C@H]4[C@H](O)[C@@H](O)[C@@H](O[C@H]5[C@H](O)[C@@H](O)[C@@H](O[C@H]6[C@H](O)[C@@H](O)[C@@H](O[C@H]7[C@H](O)[C@@H](O)[C@@H](O[C@H]8[C@H](O)[C@@H](O)[C@@H](O[C@H]1[C@H](O)[C@H]2O)O[C@@H]8CO)O[C@@H]7CO)O[C@@H]6CO)O[C@@H]5CO)O[C@@H]4CO)O[C@@H]3CO` was -6.03%; that for `CC(=O)O[C@H]1C[C@@H]2CC[C@@H]3[C@H](CC[C@@]4(C)[C@H]3C[C@H]([N+]3(C)CCCCC3)[C@@H]4OC(C)=O)[C@@]2(C)C[C@@H]1N1CCCCC1` was -4.27%; that for `CCCCNc1ccc(C(=O)OCCOCCOCCOCCOCCOCCOCCOCCOCCOC)cc1` was 12.4% [at 54.9 µM].
The same measure, in the same setting: the value for `CN(C)C(=O)Nc1ccc(Cl)c(Cl)c1` was 2.02%; that for `Cc1ccc(O)c([C@H](CCN(C(C)C)C(C)C)c2ccccc2)c1` was -5.82%; that for `CCCCCCCCOc1ccc(C(=O)c2ccccc2)c(O)c1` was -6.21%.
Take `CCCCCCCC/C=C\CCCCCCCCN`: the “activity change, negative = inhibition” value was -4.41%.
In the case of `CCOc1ccc(NC(C)=O)cc1`, the Potency result is “inactive”.
With `COc1cc([C@H]2Oc3cc([C@H]4Oc5cc(O)cc(O)c5C(=O)[C@@H]4O)ccc3O[C@@H]2CO)ccc1O`, the “activity change, negative = inhibition” value is -11.7%.
The same measure, in the same setting: as for `NC(=O)n1c(O)c(C(=O)c2cccs2)c2cc(Cl)ccc21`, the figure is -14.1%; as for `COc1ccc(C(=O)c2ccccc2)c(O)c1`, 10% [at 54.9 µM].
On to `C#C[C@]1(O)CC[C@H]2[C@@H]3CCC4=Cc5oncc5C[C@]4(C)[C@H]3CC[C@@]21C`, for which the “activity change, negative = inhibition” value is -8.22%.
Turning to `COc1ccc(C(=O)c2ccccc2O)c(O)c1`, the “activity change, negative = inhibition” value was 6.04% [at 54.9 µM].
Consider `CC(C)(C)NC[C@H](O)COc1cccc2c1CCCC2=O`, for which the Potency result is “inactive”.
For `O=C(O)CCC(=O)Nc1ccc(S(=O)(=O)Nc2nccs2)cc1`, the “activity change, negative = inhibition” value is -7.08% [at 54.9 µM].
Regarding `CCCCCCCCCCCCCC(=O)OC(C)C`, the “activity change, negative = inhibition” value is -0.295%.
The same measure, in the same setting: as for `O=C(O)c1ccc(S(=O)(=O)N(Cl)Cl)cc1`, the figure is -1.31%.
As to `C[N+]1(C)CCC(=C(c2ccccc2)c2ccccc2)CC1`, the “activity change, negative = inhibition” value was -5.23% [at 54.9 µM].
The same measure, in the same setting: the value for `CCN(CC)CCOc1ccccc1C(=O)CCc1ccccc1` was -6.82%; that for `CC(C)(C)CC(C)(C)c1ccc(O)c(-n2nc3ccccc3n2)c1` was -7.18%.
`CC(C)CCCC(C)N` (centres undefined): the “activity change, negative = inhibition” value is -5.93%.
Same read-out and setting: the value for `C/C=C/c1ccc(O)c(OC)c1` was -3.12%; that for `Cc1c[nH]c2ccccc12` was 0.815%; that for `CCOc1ccccc1C(N)=O` was 0.456%.

The next experiment concerns the target Estrogen receptor (Homo sapiens) (UniProt P03372). The experiment is described as follows: qHTS assay for small molecule antagonists of estrogen receptor alpha signaling (AID 588513; active means well fitted curve in the direction sought with a large enough effect in the signal ratio, with a control signal flat, not every such curve was filed as active; inconclusive means small, poorly fitted or top-dose-only effect, or effect the other way, or a change in a side signal; inactive means no such curve, though single readings can be large or run the other way; the % refers to the signal ratio; on activity, negative = inhibition: on the % scale 0 is the no-effect control and ±100 the full control effect). The conditions noted are these: ER-alpha-UAS-bla HEK293, beta-lactamase ratio, antagonist mode; series mostly up to 76.9 µM; activity, negative = inhibition: at the top concentration. Put shortly: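 ER-alpha-UAS-bla GripTite HEK 293 cells in medium with 2% charcoal/dextran-treated FBS were preincubated 4 h at 37 C, dosed with compound (1:2 titration), stimulated with 0.5nM 17-beta-estradiol for 18 h, then read by CCF4 beta-lactamase fluorescence.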
On to `NC(=O)c1ccccc1O`, for which the “activity, negative = inhibition” value is 22%.
With `COc1ccc(C(Cl)=C(c2ccc(OC)cc2)c2ccc(OC)cc2)cc1`, the Potency is 1.58 µM [inconclusive] (active).
On to `CCCCCCCCCCCCCCCCO`, for which the “activity, negative = inhibition” value was -0.743%.
Take `CCCCC(CC)COC(=O)c1ccc(N(C)C)cc1` (centres undefined): the Potency result was “inactive”.
On to `CN(C)C(=O)Nc1ccc(Cl)c(Cl)c1`, for which the “activity, negative = inhibition” value is -15.5%.
Turning to `CCCCCCCC/C=C\CCCCCCCCN`, the “activity, negative = inhibition” value was 6.39%.
Consider `CCOc1ccc(NC(C)=O)cc1`, for which the Potency entry is “inactive”.
With `COc1cc([C@H]2Oc3cc([C@H]4Oc5cc(O)cc(O)c5C(=O)[C@@H]4O)ccc3O[C@@H]2CO)ccc1O`, the “activity, negative = inhibition” value is 0.288%.
With `COc1ccc(C(=O)c2ccccc2)c(O)c1`, the Potency result was “inactive”.
Turning to `CCCCCCCCCCCCCC(=O)OC(C)C`, the “activity, negative = inhibition” value was 25.1%.
`O=C(O)c1ccc(S(=O)(=O)N(Cl)Cl)cc1`: the “activity, negative = inhibition” value was 6.78%.
With `C/C=C/c1ccc(O)c(OC)c1`, the Potency result was “inactive”.
With `CCOc1ccccc1C(N)=O`, the “activity, negative = inhibition” value was 5.92%.

The target is the same in the next experiment. The experiment is described as follows: qHTS assay for small molecule agonists of estrogen receptor alpha signaling (AID 588514; calls by dose curve; further: nearly all actives have a fitted effect of over 70% in size;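 on activation: 0% = vehicle only and 100% = reference agonist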). Particulars: ER-alpha-UAS-bla HEK293, beta-lactamase ratio, 18 h; series mostly up to 76.8 µM; activation: at the top concentration. Put shortly:
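Read-out: CCF4 fluorescence from a beta-lactamase reporter in ER-alpha-UAS-bla HEK 293 cells after 18 hrs of compound exposure at 37 C. Normalized to 20 nM 17-beta-estradiol (100%) and DMSO (0%).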
Take `NC(=O)c1ccccc1O`: the “activation” value was 8.42%.
For `Oc1ccc(Cl)cc1Cc1cc(Cl)ccc1O`, the Potency result was “inactive”.
With `COc1ccc(C(Cl)=C(c2ccc(OC)cc2)c2ccc(OC)cc2)cc1`, the “activation” value is -1.11%.
On the same count and under the same terms, the value for `CCCCCCCCCCCCCCCCO` was 3.54%.
Take `CCCCC(CC)COC(=O)c1ccc(N(C)C)cc1` (centres undefined): the Potency result is “inactive”.
As for `CN(C)C(=O)Nc1ccc(Cl)c(Cl)c1`, the “activation” value was 3.32%.
Turning to `CCCCCCCCOc1ccc(C(=O)c2ccccc2)c(O)c1`, the “activation” value is -1.73%.
The same measure, in the same setting: as for `CCCCCCCC/C=C\CCCCCCCCN`, the figure is -2.04%.
On to `CCOc1ccc(NC(C)=O)cc1`, for which the Potency entry is “inactive”.
Turning to `C#C[C@]1(O)CC[C@H]2[C@@H]3CCC4=Cc5oncc5C[C@]4(C)[C@H]3CC[C@@]21C`, the Potency is 3.16 µM (active).
Consider `O=C(O)c1ccc(S(=O)(=O)N(Cl)Cl)cc1`, for which the “activation” value was -0.991%.
Same read-out and setting: the value for `CC(C)(C)CC(C)(C)c1ccc(O)c(-n2nc3ccccc3n2)c1` was -4.85%.
`C/C=C/c1ccc(O)c(OC)c1`: the Potency entry was “inactive”.
`CCOc1ccccc1C(N)=O`: the “activation” value is -0.921%.
